Assay results: the supplement of paper PMC10646978
± gives the standard deviation.

Experiments:
Conditions in all cases: modulator concentration 10 µM
[1] = tested on: RAW-Dual (murine macrophage reporter line); experiment: NF-kB reporter (SEAP) activity fold change vs agonist alone; higher = enhanced NF-kB activity
Procedure, shortened: (§1)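 RAW-Dual murine macrophage reporter cells were seeded at 50 000 per well in 384-well plates and pre-incubated 1 hour at 37 °C with compound pin-transferred to 10 μM final. After 1 hour, a PRR agonist was added and cells incubated overnight. Supernatant NF-κB (SEAP, QUANTI-Blue, 620 nm absorbance) and IRF (Lucia luciferase, QUANTI-Luc, luminescence) signals were divided by the mean agonist-only control on the same plate to give fold change. Two replicate plates were averaged, with errors by propagation.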

[2] = tested on: RAW-Dual (murine macrophage reporter line); experiment: IRF reporter (Lucia luciferase) activity fold change vs agonist alone; higher = enhanced IRF activity
Procedure, shortened: as §1

[3] = tested on: RAW-Dual (murine macrophage reporter line); experiment: viability score (confluency relative to resting cells, overnight) (fraction); higher = more viable, active = viable (0.7 or more)
Procedure, shortened: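 Confluency was the readout: RAW-Dual macrophages were imaged with IncuCyte after an overnight exposure to compound at 10 μM final. IncuCyte software produced two masks over all imaged wells. The viability score expresses confluency against resting cells, and both masks had to exceed 70% of resting cells for a compound to meet the cutoff.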

[4] = agonist: CpG ODN 1826 0.5 ug/mL

Structure (SMILES)	NF-kB reporter [1, 4]	NF-kB reporter ([1]; agonist: LPS 0.1 ug/mL)	NF-kB reporter ([1]; agonist: MPLA […])	IRF reporter ([2]; agonist: 3'3'-cGAMP 10 ug/mL)	IRF reporter ([2]; agonist: LPS 0.1 ug/mL)	IRF reporter ([2]; agonist: MPLA […])	viability score [3]
C=CCc1ccc(OCCCOc2ccccc2C(C)=O)c(OC)c1	1.02 ± 0.072	1.08 ± 0.082	1.19 ± 0.049	0.66 ± 0.026	0.863 ± 0.052	1.07 ± 0.12	0.99 (active)
COc1ccc(CNC(=O)NCC#CCOc2cccc(C(F)(F)F)c2)cc1OC	1.07 ± 0.11	1.07 ± 0.098	0.95 ± 0.063	1.01 ± 0.05	1.09 ± 0.13	1.13 ± 0.29	1.01 (active)
CN(C)C(=O)COC(=O)Cc1ccc(OC(=O)c2ccc(NC(=N)N)cc2)cc1.CS(=O)(=O)O	1.04 ± 0.045	0.913 ± 0.083	1.01 ± 0.079	1.07 ± 0.049	1.21 ± 0.22	1.25 ± 0.4	0.829 (active)
Cc1oncc1CNC(=O)c1ccc(C(C)(C)C)cc1	1.18 ± 0.089	1.1 ± 0.083	1.07 ± 0.049	0.779 ± 0.039	1.01 ± 0.05	1.02 ± 0.099	0.996 (active)
O=C(CN1CCN(c2ccccc2F)C1=O)N1CCCC(Oc2ccncn2)C1 (configuration not stated)	0.874 ± 0.21	0.941 ± 0.052	0.992 ± 0.092	0.507 ± 0.025	0.968 ± 0.15	1.13 ± 0.27	0.547 (inactive)
CC1CCN(C2=NC(=O)C(=Cc3cccc4ccccc34)S2)CC1	1.06 ± 0.087	0.987 ± 0.076	0.954 ± 0.057	0.963 ± 0.05	1.54 ± 0.23	1.2 ± 0.18	1.01 (active)
O=S(=O)(Cc1cccc(Cl)c1)N1C2CCC1CC(Oc1cccnc1)C2 (configuration not stated)	1.07 ± 0.064	1.13 ± 0.1	1.08 ± 0.039	0.96 ± 0.064	1.12 ± 0.063	1.2 ± 0.12	1 (active)
COc1cccc(C=NNc2nnc(C)c(=O)[nH]2)c1OC	0.888 ± 0.27	1.08 ± 0.094	0.993 ± 0.12	0.952 ± 0.038	1.09 ± 0.22	1.15 ± 0.29	1.01 (active)
Cl.N=C1CCCN1Cc1[nH]c(=O)[nH]c(=O)c1Cl	1.46 ± 0.062	0.379 ± 0.037	0.688 ± 0.06	0.423 ± 0.028	0.796 ± 0.23	0.995 ± 0.31	0.961 (active)
CC(=O)NO	0.863 ± 0.12	0.93 ± 0.071	0.953 ± 0.053	0.834 ± 0.068	0.901 ± 0.15	0.977 ± 0.092	1 (active)
CN1CCN(C2=Nc3ccccc3Oc3ccc(Cl)cc32)CC1.O=C(O)CCC(=O)O	0.411 ± 0.052	0.796 ± 0.081	1.07 ± 0.1	0.548 ± 0.12	0.722 ± 0.13	0.672 ± 0.15	0.92 (active)
COc1ccc(-c2csc(NC(=O)C3CC3)n2)cc1	1.1 ± 0.064	0.958 ± 0.078	1.05 ± 0.032	0.876 ± 0.032	1.05 ± 0.08	1.13 ± 0.26	0.988 (active)
O=C1Cc2cc(NC(=O)c3ccc(OC(F)(F)F)cc3)ccc2N1	1.19 ± 0.083	0.929 ± 0.076	0.998 ± 0.068	0.643 ± 0.034	0.959 ± 0.059	0.99 ± 0.13	1 (active)
O=C(Cc1ccc(F)cc1)NCC1CCCN1c1ccccc1 (configuration not stated)	1.21 ± 0.11	1.1 ± 0.083	1.09 ± 0.029	0.677 ± 0.043	1.12 ± 0.077	0.893 ± 0.13	0.992 (active)
Cc1c(N=Cc2cc([N+](=O)[O-])ccc2O)c(=O)n(-c2ccccc2)n1C	0.911 ± 0.055	0.995 ± 0.061	0.907 ± 0.089	0.917 ± 0.03	1.34 ± 0.15	1.18 ± 0.2	0.999 (active)
CN(C)CC#CCNC(=O)Nc1ccc(C(F)(F)F)cc1	0.935 ± 0.33	0.899 ± 0.045	0.874 ± 0.058	0.425 ± 0.016	1.06 ± 0.22	1.22 ± 0.13	1 (active)
COc1ccc(CC(C)N2CCN(c3cccc(C)c3C)CC2)cc1OC (configuration not stated)	0.765 ± 0.064	0.974 ± 0.074	1.03 ± 0.08	0.787 ± 0.056	1.75 ± 0.22	1.16 ± 0.11	0.6 (inactive)
N#Cc1cc(-c2n[nH]c(-c3ccncc3)n2)ccn1	0.998 ± 0.19	1.06 ± 0.32	0.958 ± 0.077	0.891 ± 0.035	1.13 ± 0.25	1.12 ± 0.28	1 (active)
COc1cccc(-c2cc(C(=O)N3CCC(Oc4cc(C)n(C)c(=O)c4)CC3)n(C)n2)c1	1.01 ± 0.11	0.994 ± 0.1	0.983 ± 0.06	0.991 ± 0.059	0.964 ± 0.066	0.938 ± 0.085	1 (active)
COC(=O)C1=CN(CC2CCCO2)C=C(C(=O)OC)C1c1cccc(Br)c1 (configuration not stated)	0.886 ± 0.18	0.871 ± 0.088	0.944 ± 0.073	0.975 ± 0.037	1.21 ± 0.13	1.29 ± 0.13	1 (active)
O=C(O[C@@H]1C[C@@H]2C[C@@H]3C[C@H](C1)N2CC3=O)c1c[nH]c2ccccc12 [Prestw-1510]	0.575 ± 0.048	0.718 ± 0.056	0.697 ± 0.043	0.931 ± 0.04	0.958 ± 0.055	0.958 ± 0.18	1 (active)
COc1cc(C)n(CCNC(=O)c2ccccc2C(F)(F)F)c(=O)c1	0.904 ± 0.039	0.933 ± 0.076	1.12 ± 0.06	1.03 ± 0.055	1.34 ± 0.28	1.51 ± 0.4	0.941 (active)
CC(C)NCC(O)COc1cccc2ccccc12 (configuration not stated) [Prestw-1075]	1.02 ± 0.064	0.92 ± 0.11	1.05 ± 0.043	0.896 ± 0.032	0.929 ± 0.071	0.918 ± 0.09	0.985 (active)
CC1CN(C2=NC(=O)C(=Cc3ccc(-c4ccccc4Cl)o3)S2)CC(C)O1 (configuration not stated)	0.495 ± 0.054	0.841 ± 0.053	0.943 ± 0.089	0.813 ± 0.053	1.34 ± 0.12	1.44 ± 0.15	1.02 (active)
CCOC(=O)C1C(=O)C=C(C)C(C(=O)OCC)C1c1ccc(Br)cc1 (configuration not stated)	1.05 ± 0.083	1.01 ± 0.093	1.06 ± 0.07	1.17 ± 0.047	1.3 ± 0.17	1.25 ± 0.19	1 (active)
O=c1[nH]c2ccccc2n1CCN1CCN(c2cccc(C(F)(F)F)c2)CC1	0.278 ± 0.037	0.403 ± 0.097	0.448 ± 0.028	0.953 ± 0.034	1.24 ± 0.34	1.51 ± 0.2	0.915 (active)
